SARS PLP yeast: qHTS of Yeast-based Assay for SARS-CoV PLP; 330,000 tested, 0.19% active; S. cerevisiae expressing SARS-CoV PLpro, growth rescue; AID 485353, 2010; Potency, µM (titrated, usually from 32.9 µM), most hits filed as activators; calls by dose curve; note: nearly all actives have a fitted effect of over 55% in size
HCMV inh: qHTS Assay for inhibitors of the human cytomegalovirus (HCMV); HFF cells, HCMV-luciferase reporter, 72 h; active compounds read low; activity change, negative = inhibition, % at 57.5 µM; 410,000 tested, 4.5% active; AID 1259415, 2018; in the data active = activity change below about -60%; inconclusive = no clear call, values can overlap the other calls; inactive = above about -39%
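Steps: HFFs plated, 16 h 37C; compounds added; HCMV-luciferase added to MOI 1 PFU/cell; 72 h 37C; OneGlo reagent, 5 min room temperature; luminescence read, normalized to controls.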
HCV inh: qHTS Assay for Inhibitors of Hepatitis C Virus (HCV). Huh7.5.1 HCVcc-Cre infection, luciferase reporter, 44 h. Potency, µM (top dose mostly 41.8 µM), hits mostly inhibitors. 340,000 tested, 3.4% active; active = well fitted inhibition curve with a large enough effect; inconclusive = small, poorly fitted or top-dose-only effect, or another doubt; inactive = no such curve, though single readings can be large or run the other way
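HCVcc-Cre virus at an moi near 0.5 was added right after compound to cells cultured 4 h from seeding (1,000 cells/well). Luciferase activity was determined 44 h later, 15 min after substrate addition at RT.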
FMDV inh: High Throughput Screening for Foot and Mouth Disease Virus Antivirals | 410,000 tested, 1.2% active | FMDV antiviral cell-based qHTS | Potency, µM (doses to about 57.9 µM), most hits filed as inhibitors; calls by dose curve; tested in HEK293T cells; note: read-out not given here; nearly all actives have a fitted effect of over 45% in size
Lassa entry inh: qHTS for Inhibitors of binding or entry into cells for Lassa Virus; Potency, µM (doses to about 37.9 µM), actives largely listed as inhibitors; Lassa virus pseudotype entry inhibition, cell reporter; 300,000 tested, 1.2% active; calls by dose curve; tested in HEK293 cells; note: nearly all actives have a fitted effect of over 50% in size
MARV entry inh: qHTS for inhibitors of binding or entry into cells for Marburg Virus | Marburg virus pseudotyped entry inhibition, cell reporter | Potency, µM (highest dose often 37.8 µM), most hits filed as inhibitors | 300,000 tested, 1.8% active; calls by dose curve; tested in HEK293 cells
Numbers stand for hits; 0 = inactive; ? = inconclusive; - = not tested or not shown. Shown are actives, neighbours in structure and some others; about 8% of the full set was active somewhere.

SMILES	SARS PLP yeast	HCMV inh	HCV inh	FMDV inh	Lassa entry inh	MARV entry inh
CCOc1ccccc1C(=O)NC(C)CCc1ccccc1 (stereo not given)	-	0	0	0	-	-
COc1ccc(CCC(=O)NCCCNC(=O)CCc2ccc(OC)cc2)cc1	?	0	0	0	0	?
O=C(c1cnn2c(C(F)F)cc(-c3ccccc3)nc12)N1CCN(Cc2ccc3c(c2)OCO3)CC1	0	0	11.2µM	28.2µM	0	?
CCOc1ccc(CN(CCc2ccc3c(c2)OCO3)Cc2cc(OC)cc(OC)c2)cc1	-	0	-	?	0	0
Cc1cccc(N2CCN(C(=O)c3cccn3-c3nnc(N4CCCCC4)s3)CC2)c1C	-	0	-	?	?	-
COc1ccc(CCN(C)Cc2nc(-c3cnccn3)no2)cc1OC	0	0	0	5.62µM	-	-
CC(=O)OC[C@H]1O[C@H](c2ccc(C(C)=O)cc2)C=C[C@H]1OC(C)=O	-	-	-	-	-	0
CCOc1ccc(NC(=O)c2cc(C3CC3)nc3c2cnn3C(C)C)cc1OC	0	0	10µM	0	-	-
COc1ccccc1Nc1nn2c(=O)c3ccc(C(=O)NCCC4=CCCCC4)cc3nc2s1	-	-106	-	?	?	-
COc1ccccc1NS(=O)(=O)c1cc(NC(=O)Nc2ccc(Cl)cc2Cl)ccc1N1CCCCC1	0	-61.6	?	0	?	?
O=C(CSC1=NNC(c2ccccn2)S1)Nc1ccc(C(F)(F)F)cc1 (stereo not given)	0	-74.7	0	0	?	?
CC1(C)Cc2nc(Cl)c(C#N)cc2CO1	0	-99.7	0	0	0	0
COc1ccc(NS(=O)(=O)c2cc(NC(=O)c3ccco3)ccc2N2CCCCC2)cc1	0	-75.9	?	0	?	14.1µM
Cc1ccc(/C=C2/C(=O)NC(=O)N(CCc3ccc(F)cc3)C2=O)o1	?	0	0	25.1µM	0	?
Cc1ccc(OCC(=O)Nc2cc(C(=O)O)cc(C(=O)O)c2)cc1C	0	-65	0	0	0	0
CN(C)S(=O)(=O)c1cccc(NC(=O)c2ccc(S(=O)(=O)N3CCCC3)cc2)c1	0	0	10µM	0	0	0
O=C(Nc1cccnc1)c1cc(-c2cccnc2)nc2ccc(Br)cc12	0	0	0	0	0	?
C=CCNc1nc(NCc2ccc(NC(C)=O)cc2)c2sc(-c3ccccc3)cc2n1	-	0	-	0	-	-
CC(=O)SC(C[N+](=O)[O-])c1cn(C(C)=O)c2ccccc12 (stereo not given)	0	-106	11µM	28µM	0	0
COc1ccccc1CNC(=O)C(=O)NCCC1CCCCN1S(=O)(=O)c1cccs1 (stereo not given)	0	0	11.2µM	?	?	?
COc1ccc(NS(=O)(=O)c2cc(NC(=O)C3CC3)ccc2N2CCCCC2)cc1	0	-101.0	11.2µM	0	?	?
CCN(C[C@H]1N[C@@](C)(C(=O)OC)[C@H]2C(=O)N(C)C(=O)[C@@H]12)C(=O)Nc1ccccc1	0	0	0	0	-	-
CC(Sc1ncnc2ccccc12)C(=O)Nc1ccc2c(c1)OCCO2 (stereo not given)	0	-73	13µM	16µM	0	?
COc1ccccc1OCCOCCN1CCCC1	0	0	0	0	-	-
O=C(c1ccc(F)c(S(=O)(=O)N2CCOCC2)c1)N1CCN(c2ccc(F)cc2)CC1	0	-65	0	0	-	-
SMILES	SARS PLP yeast	HCMV inh	HCV inh	FMDV inh	Lassa entry inh	MARV entry inh
Nc1cc(C(F)(F)F)cc([N+](=O)[O-])c1N	0	0	?	0	-	-
CCSc1ccc(C(=O)Nc2ccc(Br)cn2)cc1[N+](=O)[O-]	0	0	?	0	-	-
COc1cc(CNC(=O)c2cnc3c(-c4cccc(C)c4)c(C)nn3c2C)cc(OC)c1OC	-	0	-	0	0	-
COc1ccccc1CN1CCC2(CC1)CCN(C(=O)c1ccncc1)CC2	-	-	-	0	-	-
Cc1cccc(NC(=S)NNc2ncc(C(F)(F)F)cc2Cl)c1	?	?	11µM	?	18µM	?
CCCc1[nH]nc2c1[C@@H](c1cccc(OC)c1)C(C#N)=C(N)O2	-	-	-	-	-	0
CNc1nc(-c2ccc3c(c2)CCN3C(=O)c2ccc(F)cc2)cs1	0	0	?	0	-	-
CC(C(=O)NC1C=CS(=O)(=O)C1)N1C(=O)/C(=C/c2cccc(Cl)c2)SC1=S (stereo not given)	0	-65.0	0	0	-	-
Cc1cccc(OCC(=O)Nc2ccc3c(c2)OCCO3)c1	0	0	?	0	?	0
CC(=O)N1CCCC1c1nc2ccccc2n1Cc1cccc(C)c1 (stereo not given)	-	0	-	0	0	0
CCN1CCCC1CN(Cc1cc2ccc(C)cc2[nH]c1=O)C(=S)Nc1cccc(OC)c1 (stereo not given)	0	0	?	0	?	10µM
CCCCCCN1CCN(c2ccccc2Cl)CC1	0	0	0	0	-	-
O=C(CN1CCCC1)Nc1nc(-c2ccc3c(c2)CCN3C(=O)c2ccccc2F)cs1	0	-	10µM	0	?	?
COc1ccccc1CNc1cc(CSc2ccc(Cl)cc2)nc(C)n1	0	0	?	40µM	0	?
Cc1ccc(Nc2nnc(-c3ccc(C)c(S(N)(=O)=O)c3)c3ccccc23)cc1	-	0	-	0	0	-
Oc1ccc(Br)cc1-c1nc2cnccn2c1NC1CCCCC1	0	?	?	-	0	?
CCC(=O)Nc1cc(SCCO)cc([N+](=O)[O-])c1	0	0	-	0	0	0
CC1(C(=O)Nc2cccc(C#N)c2)CCN1C(=O)Cc1ccc(-c2ccccc2)cc1 (stereo not given)	-	-61.3	-	25.1µM	-	-
Cc1cc(NC(=O)c2ccc([N+](=O)[O-])o2)ccc1NC(=O)c1ccco1	0	-85	?	0	-	-
COc1cccc(C2=NC(C)(CC(=O)NCc3cccc(O)c3)ON2C)c1 (stereo not given)	-	0	-	-	-	-
COC(=O)c1ccc2nc(-c3ccc4c(c3)OCO4)cn2c1	0	0	0	0	2µM	?
CC(Oc1cccc(Cl)c1)C(=O)Nc1cc(S(=O)(=O)N2CCOCC2)ccc1N1CCCCC1 (stereo not given)	0	0	22µM	?	?	?
C=CCn1c(O)c(/C=C2/C=CC=N2)c(=O)[nH]c1=O	0	0	0	0	-	-
C#CCNC(=O)[C@H]1C=C(OC)C(=O)C[C@H]2c3ccccc3C[C@]12C	-	-	-	-	-	0
COc1ccc2[nH]c(=O)c(CN(Cc3ccco3)C(c3nnnn3Cc3ccccc3)C(C)C)cc2c1 (stereo not given)	0	-98	?	?	?	13µM
CCc1cccc(NC(=O)C2CCN(c3ncnc4sc(C)c(C)c34)CC2)c1	0	0	11µM	?	-	-
O=C1c2cccc(OCC(=O)N3CCCc4ccccc43)c2CCN1Cc1ccc(Br)cc1	0	?	?	?	20.6µM	?
O=C(O)C1C(c2ccccc2)C(C(=O)OCc2ccco2)C1c1ccccc1 (stereo not given)	0	0	0	0	0	0

Source: PubChem
